# Measured values published in PMC5540273 (PLoS ONE, 2017).
# Columns and labels:
# Conditions in all cases: concentration: 1 μM, replicates: in singlicate; n = 1
# ANKK1 = tested on: ANKK1
# ARK5 = tested on: T1, ARK5
# T1 construct: gene NUAK1
# ASK1 = tested on: T2, ASK1
# T2 construct: gene MAP3K5
# ASK2 = tested on: T3, ASK2
# T3 construct: gene MAP3K6
# AURKA = tested on: AURKA
# AURKB = tested on: AURKB
# AURKC = tested on: AURKC
# AXL = tested on: AXL
# BIKE = tested on: T4, BIKE
# T4 construct: gene BMP2K
# BLK = tested on: BLK
# 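Note: KINOMEscan kinase panel screen.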
Structure (SMILES),%Inh (ANKK1),%Inh (ARK5),%Inh (ASK1),%Inh (ASK2),%Inh (AURKA),%Inh (AURKB),%Inh (AURKC),%Inh (AXL),%Inh (BIKE),%Inh (BLK)
Cc1nnc(-c2ccc3occ(-c4ccc(S(C)=O)cc4)c3c2)[nH]1 (stereo not drawn),28%,6%,0%,3%,25%,49%,0%,24%,0%,0%
COc1ccc(C2=C(Nc3cccc(C(=O)O)c3)C(=O)NC2=O)cc1 [SB-390765],6%,5%,9%,21%,18%,26%,0%,19%,18%,0%
CS(=O)(=O)c1ccc(-c2nc3n(c2-c2ccncc2)CCC3)cc1 [SKF-105942],0%,8%,11%,0%,0%,34%,0%,0%,3%,9%
